Most compounds without a hit are left out; they make up all but 19% or so of the library.
Shiga inhibitor: Shiga toxin inhibition; Vero cells, Shiga toxin protein synthesis inhibition reporter; hit rate 9.2% among 290,000; AID 2315; inhibition, % at 38.7 µM; in the data active = inhibition mostly above about 28%, no sharp cut-off; inactive = mostly below about 43%; note: 0% is about no effect
Pf growth 96h: inhibits malaria parasite growth, 96 h | P. falciparum luciferase reporter growth, 96 h | Potency, µM (titrated, usually from 28.7 µM), without a hit: top-dose activity change, negative = inhibition, most hits filed as inhibitors | hit rate 6.9% among 320,000 | AID 504834; note: potency is the fitted concentration of half-maximal effect; % is set by controls: 0 for no effect and ±100 for the full control effect
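Parasite growth measured via integrated firefly luciferase reporter in P. falciparum. Infected erythrocytes at 2% hematocrit, 0.05% parasitemia final were treated 96 hours at 37 C under 5% CO2, and luminescence was read.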
Lassa entry inh: inhibitors of Lassa virus binding or cell entry; Potency, µM (titrated, usually from 37.9 µM), for inactives: at the highest dose activity change, negative = inhibition, hits mostly inhibitors; Lassa virus pseudotype entry inhibition, cell reporter; hit rate 1.2% among 300,000; calls by dose curve; tested in HEK293 cells; note: potency is the fitted concentration of half-maximal effect; % is set by controls: 0 for no effect and ±100 for the full control effect; nearly all actives have a fitted effect of over 50% in size
MARV entry inh: Marburg virus entry inhibition; Marburg virus pseudotyped entry inhibition, cell reporter; Potency, µM (top dose mostly 37.8 µM), inactives show at the top dose activity change, negative = inhibition, most hits filed as inhibitors; hit rate 1.8% among 300,000; calls by dose curve; tested in HEK293 cells; note: potency is the fitted concentration of half-maximal effect; % is set by controls: 0 for no effect and ±100 for the full control effect
Pf growth 48h: inhibits P. falciparum growth in the first generation, 48 h | AID 504832 | hit rate 5.9% among 310,000 | P. falciparum luciferase growth in erythrocytes, 48 h | Potency, µM (series often up to 28.7 µM), inactives show at the highest dose activity change, negative = inhibition, hits mostly inhibitors; note: potency is the fitted concentration of half-maximal effect; % is set by controls: 0 for no effect and ±100 for the full control effect
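Luminescence readout; reporter = integrated firefly luciferase in P. falciparum. RBC culture at 2% hematocrit, 0.1% parasitemia final, 37 C/5% CO2; decreased signal taken as growth inhibition.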
CHX counter: counter-screen hit for Shiga toxin inhibitors, cycloheximide | max response, % | AID 2314 | cell reporter, cycloheximide protein synthesis inhibition counterscreen | hit rate 12% among 300,000; in the data active = max response mostly above about 13%, no sharp cut-off; inactive = mostly below about 14%; note: read at 38.3 µM for the half of the compounds with a filed dose; 0% is about no effect
* hit, by the source's call; u = inconclusive; x = no result given; [ ] = remark or other dose. Unless noted, calls come from the whole dose curve; as a rule, active = well fitted inhibition curve with a large enough effect; inconclusive = small, poorly fitted or top-dose-only effect, or another doubt; inactive = no such curve, though single readings can be large or run the other way.

SMILES	Shiga inhibitor	Pf growth 96h	Lassa entry inh	MARV entry inh	Pf growth 48h	CHX counter
O=C(Nc1cccc(F)c1)c1ccc2ncsc2c1	105*	-1%	-2%[46.1 µM]	u	30%	49*
CC1=CC(=C(c2ccc(N)cc2)c2ccc(N)cc2)C=CC1=N	x	1.1µM*	x	x	2.4µM*	x
COc1ccc(CCNC(=O)c2ccc(Cl)cc2)cc1	-8	u	u	u	x	10
O=C1/C(=C\c2ccc3ccccc3c2)CCCc2ccccc21	73*	-111%	u	u	u	60*
CN1CCN(C(c2cccnc2)c2ccc3cccnc3c2O)CC1 (centres undefined)	6	x	7%	22%	u	6
Cc1cc(C(=O)CN2CC(C)OC(C)C2)c(C)n1-c1ccccc1 (centres undefined)	50*	-8%	x	x	-18%	13*
COC(=O)c1[nH]c(C)c(/C(O)=C2\C(=O)C(=O)N(CCCN3CCOCC3)C2c2ccccn2)c1C (centres undefined)	-5	x	-1%	u	22%	-2
CCn1ncc(C2=NOC(C(=O)Nc3cccnc3)C2)c1C (centres undefined)	13	-23%	26%[14.3 µM]	17%	-1%	19*
Cc1cc(C)cc(N(C(=O)c2sc(C)nc2C)C(C(=O)NCc2ccco2)c2ccccc2)c1 (centres undefined)	14	12µM*	u	u	u	6
Cc1cc(C)cc(OCc2nnc(SCC(=O)N3CCCCC3)o2)c1	-4	0%	-4%	2%[46.1 µM]	4%	-1
Cc1cc(/C=N/Nc2nc(N)ncc2[N+](=O)[O-])c(C)n1-c1cccc(C(F)(F)F)c1	62*	-40%	x	x	83%	26*
COc1ccc(Cl)cc1NC(=O)c1cnc2sccn2c1=O	25	0%	x	x	4%	-2
CC1C(=O)O[C@@H]2C[C@@H](C)[C@@H]3CCC(=O)[C@@]3(C)[C@@H](O)[C@H]12 (some centres undefined)	-9	73%	x	x	63%	3
N#Cc1ccc(OCC(=O)N2CCN(S(=O)(=O)c3cccs3)CC2)cc1	-11	21%	-14%	-29%	-6%	-4
Cn1c(SCC(=O)NNC(=O)c2ccc(Br)cc2)nnc1-c1cccnc1	4	29%	10%	2%	0%	-2
COc1cccc(CCN2CCC(CNS(=O)(=O)c3cc(-c4cc(C)no4)ccc3OC)CC2)c1	-1	10µM*	x	x	4.1µM*	2
O=C(c1cc2cc(Br)ccc2o1)N1CCCCC1	92*	-19%	0%[46.1 µM]	u	51%	38*
CCN(CC)CCNC(=O)c1ccc(NC(=O)c2cccc(-n3cnnn3)c2)cc1	x	u	-7%	17%	u	x
CC1CCN(C(=O)COC(=O)CCC(=O)c2ccc(F)cc2)CC1	x	x	26%	u	x	x
O=S(=O)(Nc1ccccn1)c1ccc(-n2cccn2)cc1	-14	-12%	x	x	12%	-4
CC(/C=C/c1ccccc1)=N\NC(=S)NC(C)C	99*	4.7µM*	u	u	-23%	82*
COc1ccc(C(=O)NC(C(=O)N2CCc3ccccc32)C(C)C)cc1 (centres undefined)	14	u	11%	18%	u	9
CC1CC(C)CN(CCCn2c(=S)[nH]c3ccccc3c2=O)C1 (centres undefined)	-9	9%	20%	u	x	-1
O=C(Cn1cc([N+](=O)[O-])cn1)NCCc1nc2ccccc2[nH]1	11	9.3µM*	8%[46.1 µM]	12%[46.1 µM]	19%	4
O=C(NCc1ccco1)c1cc(-c2ccncc2)nc2ccccc12	-16	u	u	u	2.1µM*	-6
SMILES	Shiga inhibitor	Pf growth 96h	Lassa entry inh	MARV entry inh	Pf growth 48h	CHX counter
CCN(CC)c1nc2ccccc2c(N)c1-c1ccccc1	29	-3%	u	u	15µM*	-4
Cc1ccc(/C=C/C(=O)Nc2ccc(N(C)C)cc2)o1	85*	29%	-16%	-7%	12%	38*
CCn1c2ccccc2c2cc(NC(=O)COc3cc(C)ccc3C)ccc21	x	x	2%[46.1 µM]	x	x	x
O=C(CCSc1ccccc1)Nc1nccs1	36	x	30%	27%	11%	19*
CC(C)(C)c1ccc(S(=O)(=O)N2CCCCC2C(=O)NCc2ccccn2)cc1 (centres undefined)	19	u	x	0%	u	-4
Cc1cc(=S)cc(C)n1CCO	-6	11%	6%[46.1 µM]	-3%[46.1 µM]	5%	-2
CC(C)CC(=O)Nc1cccc(-c2nc3ccccc3[nH]2)c1	16	-3%	13%[46.1 µM]	x	86%	14*
Cc1cccc(C(=O)Nc2ccc3c(c2)C(=O)NC3=O)c1	18	68%	x	x	34%	21*
O=C(c1ccc(Cl)cc1)N1C2C=CC(C2)C1(C(F)(F)F)C(F)(F)F (centres undefined)	-8	-20%	0%	18%	2%	-4
Cc1ccc(C=NNc2nc3c([nH]2)c(=O)n(C)c(=O)n3C)cc1	x	x	-18%[46.1 µM]	u	x	x
Cn1cccc1CC(=O)N/N=C/c1ccc(Cl)cc1	26*	13%	-1%	8%[46.1 µM]	2%	16*
Cc1ccc(-c2cc(=O)c3cc(Cl)ccc3[nH]2)cc1	39*	19%	x	x	122%	26*
COc1ccc(OC)c(/C=C/c2ccc3cccc(O)c3n2)c1	89*	39%	x	x	4.1µM*	59*
CC(C)CN(CC(C)C)CC(O)COc1ccc([N+](=O)[O-])cc1 (centres undefined)	10	-81%	9%	u	12µM*	1
O=C(NC1CCCc2ccccc21)c1cccc(S(=O)(=O)N2CCN(c3ccccc3)CC2)c1 (centres undefined)	-15	x	-25%	-44%	10µM*	-1
CCC(NC(=O)CCc1c(C)c2cc3c(-c4ccccc4)coc3cc2oc1=O)C(=O)O (centres undefined)	-4	3%	x	x	11%	-5
Cc1[nH]c2ccccc2c1CCNS(=O)(=O)c1ccc(S(N)(=O)=O)cc1	-2	15%	0%	5%	-20%	-5
O=C(O)c1ncc(-c2ccccc2)cn1	35	x	23%[14.3 µM]	-10%	13%	-5
Cc1ccc([C@H]2C[C@H](O)[C@@H](n3cc(-c4ccc(F)cc4)nn3)CN2CC2CCCCC2)cc1	x	x	28µM*	x	x	x
Cc1cc(C)c2c(N)c(C(=O)c3ccc(Br)cc3)oc2n1	15	15%	15%[46.1 µM]	-10%[46.1 µM]	5%	13
C/C=C(/C)C(=O)OC1c2c(ccc3ccc(=O)oc23)OC(C)(C)C1OC(C)=O (centres undefined)	9	u	u	-21%	8.3µM*	8
CC(C)(C)c1cc(NCCCn2ccnc2)n2ncc(-c3ccccc3)c2n1	67*	u	u	u	u	37*
COc1ccc(-c2ccc(OC)c(OC)c2OC)c(OC)c1OC	x	x	u	-16%	x	x
Cc1cccc2nc(C(F)(F)F)nc(=O)n12	38	-1%	20%	23%	u	15
CC(=O)c1ccc(OC(C)C)c(CSC(=N)N)c1	-7	-64%	x	x	u	-2
